The list is not random: actives were taken first. Their share in the collection is about 1.4%.
ugtP null kill: growth inhibition of ugtP-null S. aureus, primary screen, RN4220 ugtP deletion, OD600; 330,000 tested, 0.54% active; growth inhibition, % (no concentration beside the values); 16 h; in the data active = growth inhibition above about 68%;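 also: plate controls were untreated wells for no effect and antibiotic for full effect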
Mtb hypoxia rep: PubChem AID 1159583 | M. tuberculosis hypoxia-regulated fluorescent reporter, fluorescence | fluorescence inhibition, % (concentration not given with the values) | 300,000 tested, 0.1% active; in the data active = fluorescence inhibition mostly above about 23%, no sharp cut-off; inactive = mostly below about 17%
RN4220 kill: growth inhibition of S. aureus RN4220, primary screen, OD600; AID 1259311, 2017; 330,000 tested, 0.33% active; 16 h; inhibition, % (concentration not given with the values); in the data active = inhibition above about 85%;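 also: plate controls were untreated cells for no effect and reference antibiotic for full effect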
SSB-PriA inh: inhibitors of Klebsiella pneumoniae PriA binding to SSB C-terminal tail, primary screen, biochemical, AlphaScreen; PriA–SSB C-terminal tail interaction (Klebsiella pneumoniae); AlphaScreen SSBct-PriA binding, biotinylated peptide; inhibition, % at 33 µM; 430,000 tested, 0.6% active; AID 1272365, 2023; in the data active = inhibition mostly above about 37%, no sharp cut-off; inactive = mostly below about 20%;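 also: plate controls were negative control peptide for no effect and reference peptide for full effect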
CCHF vOTU inh-1: CCHFV vOTU protease inhibitors, primary screen, biochemical, Pep-AMC substrate, fluorescence. Crimean-Congo hemorrhagic fever virus L polyprotein viral ovarian tumor (vOTU) protease …. inhibition, % at 11.5 µM. 370,000 tested, 0.55% active; also: 0% = vehicle wells with enzyme and 100% = no enzyme wells
CCHF vOTU inh-2: CCHFV vOTU protease inhibitors, confirmation, biochemical, Pep-AMC substrate, fluorescence. inhibition, % at 11.5 µM. AID 686976, 2013. shares compounds with CCHF vOTU inh-1. Recombinant CCHFV vOTU. 1,900 tested, 17% active
* = called active by the depositor; i = inactive; · = no result given. Rule as the data show it, unless noted: active = inhibition above about 30%; inactive = the rest.

SMILES | ugtP null kill | Mtb hypoxia rep | RN4220 kill | SSB-PriA inh | CCHF vOTU inh-1 | CCHF vOTU inh-2
CCC(C)n1c(NC(=O)c2ccccc2)c(C#N)c2nc3ccccc3nc21 (centres undefined) | -4.8 | · | 7.5 | 57.5* | 93.5* | 68.4*
CC1(C)C2(CBr)CCC1(C(=O)O)C(Br)C2=O (centres undefined) | · | · | · | -5.0 | · | ·
O=C(CSc1nnc(C2COc3ccccc3O2)n1-c1ccccc1)c1ccc(Cl)cc1 (centres undefined) | · | · | · | -1.0 | · | ·
N#C/C(C(=O)N1CCOCC1)=C1/Nc2ccccc2S1 | · | · | · | -10.0 | · | ·
COc1cccc(NC(=O)N2CC(c3nc(-c4ccsc4)no3)C2)c1OC | · | · | · | 9.0 | · | ·
COc1ccc(NC(=O)CC(=O)Nc2ccc(OC)cc2OC)c(OC)c1 | 2.6 | 1.9 | 2.6 | -6.8 | -5.9 | ·
CN(C)C(CNC(=O)C(=O)Nc1cc(Cl)ccc1C#N)c1ccco1 (centres undefined) | · | · | · | 1.0 | · | ·
CCc1nnc(N/N=C/c2ccc(N3CCC(C)CC3)c([N+](=O)[O-])c2)n1N | · | · | · | · | 88.0* | -4.7
CC1CCc2cc(F)cc3c(=O)c(C(=O)O)cn1c23 (centres undefined) | 99.3* | -8.9 | 96.6* | 5.7 | 31.7* | -9.0
CCC1=NN2C(=N)/C(=C\c3cccn3-c3c(C)cccc3C)C(=O)N=C2S1 | -13.2 | 8.3 | -3.7 | -25.4 | 16.9 | ·
Cc1sc(NC(=O)c2ccc([N+](=O)[O-])s2)c(C#N)c1C | · | · | · | -4.0 | · | ·
O=C(c1ccccn1)N1CCc2cc(S(=O)(=O)N3CCOCC3)ccc21 | · | · | · | 7.0 | · | ·
C#CCNC(=O)C[C@@H]1C[C@@]2(C(=O)OCC)CCCC=C2N(CCCCCCCC)C1=O | · | · | · | · | 30.8* | 15.3
O=C1C=CC(=O)N1c1ccc2ccccc2c1 | 1.0 | 18.3 | -1.1 | -13.8 | -5.0 | ·
CCOc1ccc(NC(=O)CNS(=O)(=O)c2c(C)cc(C)cc2C)cc1 | -1.0 | 6.4 | -1.6 | -10.0 | 42.6* | -15.6
CN1/C(=C\C=C2C(=O)NC(=O)NC2=O)C(C)(C)c2ccccc21 | 6.7 | 9.2 | 6.0 | -5.2 | 36.1* | 36.9*
COc1cc(N)c2ncccc2c1SC | · | · | · | · | 28.0 | ·
N#Cc1cccnc1OC1CCN(C(=O)c2ccc(OC(F)(F)F)cc2)CC1 | · | · | · | 6.0 | · | ·
O=C(CSc1nc2ccccc2o1)N1CC(c2nc(-c3ccc[nH]c3=O)no2)C1 | · | · | · | -8.0 | · | ·
CC(=O)Oc1ccc(-c2csc(Nc3ccccn3)n2)cc1 | · | · | · | · | 42.1* | -1.9
CCCCN(C)C(=O)c1ccc(Nc2nc(C(N)Cc3ccc(C(F)(F)F)cc3)cs2)nc1 (centres undefined) | · | · | · | · | 32.2* | -9.4
COc1ccc(-c2cnc(N)nc2-c2ccc(OCc3cccc(Cl)c3)cc2O)cc1OC | · | · | · | -7.0 | · | ·
O=C(Nc1nc2c(s1)C(=O)CCC2)c1cnn2c1OCCC2 | · | · | · | 2.0 | · | ·
N#CCCN(CCC#N)C(=O)c1ccc(Cl)cc1 | 6.5 | -3.9 | 3.8 | 4.5 | 36.2* | -11.8
Cc1ccc(C)c(/C(O)=C2\C(=O)C(=O)N(CCCN3CCOCC3)C2c2cccnc2)c1 (centres undefined) | 7.9 | -5.1 | 15.3 | · | 45.8* | -16.0
SMILES | ugtP null kill | Mtb hypoxia rep | RN4220 kill | SSB-PriA inh | CCHF vOTU inh-1 | CCHF vOTU inh-2
O=C1CCCN1CN(C(=O)c1cc(Br)ccc1Cl)c1cccc(C(F)(F)F)c1 | · | · | · | 4.0 | · | ·
O=S(=O)(Nc1c(S(=O)(=O)c2ccccc2)c2nc3ccccc3nc2n1C1CCCCC1)c1ccccc1 | -9.8 | 3.8 | 3.5 | 73.3* | 93.7* | 63.6*
CCOC(=O)c1c(C)oc2c1c(C=NCc1ccccn1)c(O)c1ccccc12 | 1.7 | -2.2 | 14.5 | 6.7 | 63.1* | 23.7
COc1ccc(CCn2c(=N)c(C(=O)NCc3ccco3)cc3c(=O)n4ccccc4nc32)cc1OC | 1.9 | -0.7 | 3.0 | 18.9 | -4.0 | ·
O=C1Cc2ccccc2C(=O)N1Cc1cccc(Cl)c1 | 5.8 | 8.8 | 6.6 | -4.9 | 64.5* | 54.4*
Oc1c(N=Nc2nn[nH]n2)ccc2ccccc12 | · | · | · | · | 97.8* | 83.8*
Cc1ccccc1NC1=C/C(=N\S(=O)(=O)c2cccs2)c2ccccc2C1=O | 88.4* | 6.3 | 98.7* | · | 101.4* | 97.8*
O=C(c1cccc(S(=O)(=O)N2CCOCC2)c1)N(Cc1nnc(-c2ccccc2Cl)o1)C1CC1 | 11.9 | 7.1 | 5.7 | -4.0 | 11.2 | ·
CCOC(=O)c1cc2c(=Cc3ccc(N(C)C)cc3)c3ccccc3n2[n+]1C | · | · | · | 33.8 | 96.5* | 78.6*
CCCC(=O)Nc1cnc(N2CCN(C)CC2)nc1 | · | · | · | -8.0 | · | ·
O=C1C=CC(=O)N1c1ccc(Nc2ccccc2)cc1 | 0.4 | 2.7 | 1.3 | -5.9 | 41.1* | -15.6
O=C(C1CC1)N1CCc2ccc(NS(=O)(=O)c3ccccc3Cl)cc21 | · | · | · | 5.0 | · | ·
Cc1cc2c(=Cc3ccc(N(C)C)cc3)c3ccccc3n2[n+]1C | · | · | · | -14.8 | 34.4* | 8.6
NC(=S)N=Nc1c(O)cc(O)c2[nH]c(=O)ccc12 | · | · | · | 0.5 | 86.7* | 89.7*
CCOc1ccc(Oc2ccc(NS(=O)(=O)c3cc(C(=O)O)ccc3Cl)cc2)cc1 | 1.3 | 0.2 | 0.1 | 6.7 | 16.2 | ·
CC(C)(C)c1ccc(C(=O)OCc2c(-c3ccccc3)ncc3ccccc23)cc1 | 58.5 | 2.3 | 3.4 | -9.1 | 30.5* | -12.8
COC(=O)c1ccc2c(=O)n(Cc3ccccc3)c(N3CCN(c4ccccc4Cl)CC3)nc2c1 | · | · | · | -21.0 | · | ·
COc1ccccc1C(=O)N1CCCC(C)(C(=O)NS(=O)(=O)C2CC2)C1 (centres undefined) | · | · | · | · | 30.1* | -18.0
Cc1ccc(/C=N/Nc2nncn2N)cc1 | · | · | · | · | 87.2* | -17.1
COc1ccc(S(=O)(=O)/N=C2\C=C(Nc3ccc(O)cc3)C(=O)c3ccccc32)cc1 | · | · | · | · | 110.5* | 105.4*
CCCCCCN1C[C@H](O)[C@@H](n2cc(-c3ccc(F)cc3)nn2)C[C@@H]1c1ccccc1 | · | · | · | · | 33.3* | -8.6
COC(=O)[C@]12C[C@H](CC(=O)NCc3cccc(C(F)(F)F)c3)C(=O)N(Cc3ccc4c(c3)OCO4)C1=C[C@H](C(C)(C)C)O[C@@H]2C | · | · | · | · | 34.3* | 10.8
CN1CCN(c2ccc([N+](=O)[O-])c3no[n+]([O-])c23)CC1 | 98.1* | 10.9 | 55.9 | · | 34.9* | 21.3
CCn1cc(C(=O)O)c(=O)c2ccc(C)nc21 | 66.5 | 2.7 | 0.2 | -2.8 | 8.1 | ·
c1ccc(-c2nc3ccccc3[nH]2)cc1 | -0.9 | 3.5 | 5.3 | -12.5 | -3.3 | ·

Bioassay records (PubChem)
